Reference: PubChem BioAssay (NCATS)
Records with an inconclusive call do not appear. Calls of active or inactive are those of the source. Unless noted, calls come from the whole dose curve; as a rule, active = well fitted curve in either direction with a large enough effect (not every such curve was filed as active); inconclusive = small, poorly fitted or top-dose-only effect, or another doubt; inactive = flat fitted curve, though single readings scatter.

Legend:
[1] = target: Cytochrome P450 1A2 (Homo sapiens) (UniProt P05177); assay: p450-cyp1a2 (AID 410; calls by dose curve; note: potency is the fitted concentration of half-maximal effect;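 for activity change, negative = inhibition: -100% = full effect of reference inhibitor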)
Summary of the method: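 Read-out is luminescence from luciferin produced by CYP1A2 demethylation of Luciferin-ME (100uM, at Km). Detection reagent stopped the 60 min NADPH-dependent reaction; signals were normalized to 57 uM furafylline.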

[2] = target: Glucocorticoid receptor (Homo sapiens) (UniProt P04150); assay: GR-GFP Redistribution (AID 450;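 active = compounds whose dose series gives a full or clear partial fitted curve of increased nuclear translocation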; note: potency is the fitted concentration of half-maximal effect); settings: U2OS GR-GFP nuclear translocation, laser cytometry, 2 h
[3] = target: Glucocorticoid receptor (Homo sapiens) (UniProt P04150); assay: GR-EFC Redistribution (AID 451; calls by dose curve; note: potency is the fitted concentration of half-maximal effect); settings: CHO-K1 GR-EFC translocation, beta-gal luminescence, 2 h
Summary of the method: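 CHO-K1 cells expressing nuclear EA and GR-ED fragments of b-gal; compounds titrated up to 46 uM final, 2 h at 37 C. GR nuclear translocation read as complemented b-gal luminescence after 1 h RT detection.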

[4] = target: Mitogen-activated protein kinase 10 (Mus musculus) (UniProt Q61831); assay: JNK3 AlphaScreen Assay (AID 530);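 note: kinase came from lysate of stimulated human HepG2 cells; signal reports phosphorylation of biotinylated GST-cJun 1-79 at Ser73 with 10 µM ATP; series mostly up to about 57 µM; % is set by controls: 0 for no effect and ±100 for the full control effect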
Summary of the method: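 HepG2 lysate (IL-1b/TNFa pre-activated) + biotin-GST-cJun 1-79 + anti-pSer73 cJun; cpd titration, 15 min RT; ATP 10 uM start; Tris pH 7.6, MgCl2, DTT, vanadate; beads in EDTA buffer; AlphaScreen.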

[5] = target: 3',5'-cyclic-AMP phosphodiesterase 4B (Homo sapiens) (UniProt Q07343); assay: qHTS Assay for Inhibitors of PDE-IV (AID 607; active = well fitted activation curve with a large enough effect in the main read-out, with a control signal flat, not every such curve was filed as active; note: % of control where 0% means no effect)
From the text: NIH Chemical Genomics Center [NCGC]
NIH Molecular Libraries Screening Centers Network [MLSCN]
The cyclic nucleotide phosphodiesterases (PDEs) are proteins that catalyze hydrolysis of 3', 5'-cyclic nucleotides, such as cyclic adenosine monophosphate (cAMP) and cyclic guanosine monophosphate (cGMP), to their corresponding 5'-nucleotide monophosphates. These enzymes play an important role in controlling cellular concentrations of cyclic nucleotides and have a central role in a variety of intracellular signaling events. cAMP PDEs are emerging as a promising class of drug targets in asthma and cardiovascular disease therapeutic areas.
There are no commercially available cell-based screening assays for PDE inhibitors: currently biochemical assays are done using pure substrates (cAMP or cGMP) and purified recombinant PDE enzymes. As with other biochemical screens on intracellular targets, false positives and false negatives may result from issues involving cell membrane permeability, cellular metabolism, and the like.
Here we report the development of a cell-based screening assay for cAMP phosphodiesterase (PDE) inhibitors. The assay is based on the BD ACTOne# technology (BD Biosciences) which utilizes a modified cyclic nucleotide-gated channel (CNG) to monitor intracellular cAMP changes in live cells. The CNG channel is localized on the plasma membrane, and opens when the intracellular cAMP level increases, resulting in ion flux and cell membrane depolarization. The influx of cations through the CNG channel can be quantified using membrane potential (MP) dyes. We modified the BD ACTOne technology to allow the detection of PDE inhibitors, and performed an inhibitor screen for PDE-IV, which is expressed endogenously in HEK293 cells. We optimized this assay in homogeneous 1536-well plate assay format for high throughput screening.
NCGC Assay Protocol Summary:
The medium contained 10% FBS (Invitrogen), 2 mM L-glutamine, and 250 ug/ml G418 (Cellgro) and 1 ug/ml puromycin (Clontech). ACTOneTM parental cells (BD Biosciences) were maintained in the same medium without puromycin.
The activity of the CNG channel was measured by BD ACTOneTM membrane potential dye kit (BD Biosciences). Forskolin, a positive control for cAMP activation and RO 20-1724, a PDE inhibitor, were both purchased from Sigma and solublized in DMSO.
Sequence,Parameter,Value,Description
1,Reagent,3 uL,1000 cells/well 1536 TC treated Black plate
3,Compound,0.5 uL,Kalypsys dispense RO 20-1724 100 uM final [A]
4,Reagent,3 uL,BD membrane potential dye
6,Compound,23 nL,Final concentration was 0.7nM to 22.9uM
8,Detector,EX 535 / EM 590 [B],Envision
Footnotes: [A] The stock 2 mM RO 20-1724 PDE inhibitor was made in 10 % DMSO. Parental cell line received 10 uM forskolin + 100 uM RO. [B] Envsion settings: Bottom Excitation 535/20 nm top emission 590/20, gain of 150 and 5 flashes per well.
Keywords: PDE, PDE-IV, cytotoxicity, flourescence, MLSMR, MLSCN, NIH Roadmap, qHTS, NCGC

[6] = AP1 Signaling Pathway (AID 357);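 note: ME-180 reporter cells stimulated with EGF at its EC50 level; % is set by controls: 0 for no effect and ±100 for the full control effect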
Summary of the method: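 Cells are seeded overnight, exposed to compound titrations and an EC50 level of EGF for 5 hours at 37 °C, then loaded with CCF4 dye for 2.5 hours. Beta-lactamase activity under the AP-1 element is read as a blue/green ratio.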

[7] = NFAT Signaling Pathway (AID 444);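 note: carbachol stimulus at about its EC50 of 1 µM final; % is set by controls: 0 for no effect and ±100 for the full control effect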
Summary of the method: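 Jurkat cells with NFAT-driven β-lactamase reporter and co-expressed M1 receptor, stimulated with carbachol (final 1 uM, ~EC50), compound titration, 5 h at 37 °C. CCF4 loaded 1 h at RT; 460/530 nm ratio gave %activity and AC50.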

[8] = Stat Signaling Pathway (AID 446);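 note: ME-180 cervical cancer cells given 40 pM IL-6 alongside compound; SIE-controlled beta-lactamase reporter measured as 460/530 nm FRET emission ratio; % is set by controls: 0 for no effect and ±100 for the full control effect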
Summary of the method: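 Normalization used AC90 stimulation (300 pM IL-6) and AC90 inhibition (125 nM pan-JAK inhibitor at 40 pM IL-6). The underlying signal is SIE-driven beta-lactamase in ME-180 cells after 5 h IL-6 exposure with compound.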

[9] = target: Lysosomal acid glucosylceramidase (Homo sapiens) (UniProt P04062); assay: Glucocerebrosidase-p2 (AID 348; in the data active = potency below about 10 µM; note: potency is the fitted concentration of half-maximal effect); settings: purified GBA, blue fluorogenic substrate, 40 min
From the text: Beta-glucocerebrosidase catalyzes the hydrolysis of beta-glucocerebroside to glucose and ceramide. The inherited deficiency of beta-glucocerebrosidase results in Gaucher disease, which is characterized by a wide variety of symptoms including hepatosplenomegaly, anemia, thrombocytopenia, bony lesions and bone marrow infiltration with characteristic storage cells, known as Gaucher cells. There are also forms of the disorder affecting the central nervous system. Patients with the same genotypes can manifest with diverse clinical presentations and it is believed that improper folding and trafficking of beta-glucocerbrosidase may contribute to the phenotypes observed.
Low molecular weight molecules, acting as chaperones, may potentially restore trafficking of misfolded beta-glucocerebrosidase from the endoplasmic reticulum to the lysosomes, thereby enhancing functional lysosomal beta-glucocerebrosidase activity.
Using normal beta-glucocerebrosidase, an assay was developed to screen for small molecule inhibitors that could potentially act as molecular chaperones on the mutant forms [developed with NIH investigator Dr. Ellen Sidransky#s laboratory]. Two pro-fluorescent substrates were chosen for two screens against a small molecule library. […]
Blue fluorescence substrate assay: […]
Read the plate in Viewlux plate reader (Ex=365(10) and Em=440(10)).

[10] = target: Guanine nucleotide-binding protein G(i) subunit alpha-1 (Homo sapiens) (UniProt P63096); assay: qHTS Assay for Inhibitors of RGS12 GoLoco Motif Activity (Green Fluorophore) (AID 879; active = well fitted curve in the direction sought with a large enough effect;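 note: 0% = labeled peptide with Gαi1 and full inhibition = labeled peptide alone without protein; negative values mean loss of peptide binding seen as reduced polarization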)
Summary of the method: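 A drop in FITC polarization marked displacement of the FITC-tagged RGS12 GoLoco peptide (10 nM) from Gαi1 (50 nM). Compounds were incubated 10 min at room temperature in Tris pH 7.5 buffer containing 150 mM NaCl, 0.1 mM GDP and 0.05% NP40; unlabeled peptide titration served as control.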

Chain of Cytochrome P450 1A2 (Homo sapiens) (P05177 whole entry, looked up): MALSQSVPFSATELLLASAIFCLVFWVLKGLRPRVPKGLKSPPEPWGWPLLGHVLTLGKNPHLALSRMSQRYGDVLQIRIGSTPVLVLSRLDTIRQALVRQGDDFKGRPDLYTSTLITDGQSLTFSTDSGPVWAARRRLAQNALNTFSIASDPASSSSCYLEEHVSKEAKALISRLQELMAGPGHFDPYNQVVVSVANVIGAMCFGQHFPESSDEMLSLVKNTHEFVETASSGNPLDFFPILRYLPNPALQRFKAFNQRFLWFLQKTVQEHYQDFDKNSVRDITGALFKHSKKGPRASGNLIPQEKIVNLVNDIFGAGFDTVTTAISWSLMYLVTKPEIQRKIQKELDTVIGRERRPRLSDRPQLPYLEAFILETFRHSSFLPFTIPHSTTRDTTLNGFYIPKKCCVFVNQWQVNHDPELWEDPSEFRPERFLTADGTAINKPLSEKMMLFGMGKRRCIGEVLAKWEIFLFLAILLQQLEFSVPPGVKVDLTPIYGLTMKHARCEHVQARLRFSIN
Chain of 3',5'-cyclic-AMP phosphodiesterase 4B (Homo sapiens) (Q07343 whole entry, looked up): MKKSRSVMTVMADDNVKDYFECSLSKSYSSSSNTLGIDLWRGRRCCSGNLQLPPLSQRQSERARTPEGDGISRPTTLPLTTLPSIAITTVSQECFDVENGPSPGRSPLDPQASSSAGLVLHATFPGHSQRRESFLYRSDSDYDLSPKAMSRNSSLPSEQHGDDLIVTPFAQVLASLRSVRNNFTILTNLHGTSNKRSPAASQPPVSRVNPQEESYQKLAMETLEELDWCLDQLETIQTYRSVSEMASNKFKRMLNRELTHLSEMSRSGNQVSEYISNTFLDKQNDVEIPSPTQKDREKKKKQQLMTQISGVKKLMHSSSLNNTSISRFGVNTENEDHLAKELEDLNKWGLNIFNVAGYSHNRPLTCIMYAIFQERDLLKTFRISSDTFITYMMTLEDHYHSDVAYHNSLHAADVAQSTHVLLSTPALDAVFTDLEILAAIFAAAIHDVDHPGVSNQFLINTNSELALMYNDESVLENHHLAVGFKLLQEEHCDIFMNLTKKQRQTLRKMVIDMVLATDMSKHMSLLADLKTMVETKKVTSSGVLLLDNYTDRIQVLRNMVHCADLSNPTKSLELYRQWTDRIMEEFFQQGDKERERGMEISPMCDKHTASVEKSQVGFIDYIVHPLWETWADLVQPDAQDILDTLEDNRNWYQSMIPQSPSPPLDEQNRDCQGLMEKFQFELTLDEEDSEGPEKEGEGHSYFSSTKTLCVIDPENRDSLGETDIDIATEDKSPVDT
Chain of Glucocorticoid receptor (Homo sapiens) (P04150 whole entry, looked up, the tested form may be a part): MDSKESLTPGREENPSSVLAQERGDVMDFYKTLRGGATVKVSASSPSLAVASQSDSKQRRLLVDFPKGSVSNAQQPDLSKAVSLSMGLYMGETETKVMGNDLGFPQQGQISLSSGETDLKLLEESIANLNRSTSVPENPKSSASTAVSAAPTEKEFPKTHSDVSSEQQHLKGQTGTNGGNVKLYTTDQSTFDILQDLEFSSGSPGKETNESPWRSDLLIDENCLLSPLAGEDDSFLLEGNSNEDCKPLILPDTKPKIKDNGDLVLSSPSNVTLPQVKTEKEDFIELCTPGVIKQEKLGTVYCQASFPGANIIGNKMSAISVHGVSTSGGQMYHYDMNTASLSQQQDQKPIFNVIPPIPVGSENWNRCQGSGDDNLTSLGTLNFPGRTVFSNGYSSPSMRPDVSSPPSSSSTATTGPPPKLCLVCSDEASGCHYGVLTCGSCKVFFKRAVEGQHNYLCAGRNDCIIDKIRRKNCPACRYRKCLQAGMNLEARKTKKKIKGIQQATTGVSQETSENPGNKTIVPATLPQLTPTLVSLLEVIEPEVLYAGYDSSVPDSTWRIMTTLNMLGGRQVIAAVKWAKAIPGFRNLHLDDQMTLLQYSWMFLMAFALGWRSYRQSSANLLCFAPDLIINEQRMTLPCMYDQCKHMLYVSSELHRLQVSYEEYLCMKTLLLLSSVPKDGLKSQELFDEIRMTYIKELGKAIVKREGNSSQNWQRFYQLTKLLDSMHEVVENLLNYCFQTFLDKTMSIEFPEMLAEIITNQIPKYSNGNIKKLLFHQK
Chain of Lysosomal acid glucosylceramidase (Homo sapiens) (P04062 whole entry, looked up): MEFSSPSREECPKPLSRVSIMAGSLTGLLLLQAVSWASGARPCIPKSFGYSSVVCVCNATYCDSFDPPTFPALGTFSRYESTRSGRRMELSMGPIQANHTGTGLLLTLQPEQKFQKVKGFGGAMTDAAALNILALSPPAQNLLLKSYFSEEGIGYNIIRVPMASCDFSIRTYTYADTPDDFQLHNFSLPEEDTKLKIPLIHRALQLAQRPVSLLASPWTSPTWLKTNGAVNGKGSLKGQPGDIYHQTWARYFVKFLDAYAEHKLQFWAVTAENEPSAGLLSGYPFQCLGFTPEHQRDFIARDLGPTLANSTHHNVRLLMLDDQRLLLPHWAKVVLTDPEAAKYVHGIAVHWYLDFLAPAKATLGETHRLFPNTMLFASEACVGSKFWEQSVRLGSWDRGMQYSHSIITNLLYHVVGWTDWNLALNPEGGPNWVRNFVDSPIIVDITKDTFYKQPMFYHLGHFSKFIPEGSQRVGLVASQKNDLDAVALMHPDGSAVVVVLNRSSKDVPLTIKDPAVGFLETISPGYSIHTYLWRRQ
Chain of Guanine nucleotide-binding protein G(i) subunit alpha-1 (Homo sapiens) (P63096 whole entry, looked up): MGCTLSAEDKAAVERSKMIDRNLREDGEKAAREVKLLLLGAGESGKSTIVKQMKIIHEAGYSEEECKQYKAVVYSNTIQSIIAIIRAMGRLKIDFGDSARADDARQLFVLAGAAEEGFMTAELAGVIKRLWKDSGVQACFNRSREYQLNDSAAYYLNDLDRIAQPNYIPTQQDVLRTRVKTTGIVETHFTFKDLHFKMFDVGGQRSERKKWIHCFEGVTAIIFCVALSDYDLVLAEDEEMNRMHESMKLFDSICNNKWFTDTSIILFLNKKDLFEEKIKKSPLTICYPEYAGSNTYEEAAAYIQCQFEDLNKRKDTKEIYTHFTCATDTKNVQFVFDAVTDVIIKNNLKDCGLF

COC(=O)C[C@](O)(CCCC(C)(C)O)C(=O)O[C@@H]1C(OC)=C[C@]23CCCN2CCc2cc4c(cc2[C@H]13)OCO4
inactive: Potency [1] | Potency [2] > 46 µM | Potency [3] > 46 µM | outcome [4] | outcome [5]

C[C@H]1C[C@@H]2[C@@H]([C@@H](O)C[C@@]3(C)[C@H]2CC[C@]3(O)C(=O)CO)[C@@]2(C)C=CC(=O)C=C12
inactive: outcome [6] | outcome [7] | outcome [8] | outcome [4] | outcome [5]

Nc1ccc(S(=O)(=O)Nc2ncccn2)cc1
inactive: outcome [6] | Potency [1] | outcome [7] | outcome [8] | outcome [4] | outcome [5]

CN(C)CCCN=c1c2ccccc2n(C)c2[nH]c(=O)n(C)c(=O)c12
inactive: Potency [9] > 11.4 µM | outcome [6] | Potency [2] > 46 µM | Potency [3] > 9.22 µM | activity change, negative = inhibition [4] 0.481% [at 11.4 µM] | outcome [5]
active: Potency [1] 5.01 µM

O=c1c2ccccc2nc2n1CCc1c-2[nH]c2ccccc12
active: Potency [1] 0.316 µM
inactive: outcome [7] | outcome [8] | Potency [2] > 46 µM | Potency [3] > 46 µM | outcome [4] | outcome [5] | outcome [10]

O=C(O)[C@H](Cc1c[nH]c2ccccc12)N1C(=O)c2ccccc2C1=O
inactive: Potency [9] > 11.4 µM | outcome [6] | activity change, negative = inhibition [1] -8.3% [at 2.29 µM] | outcome [7] | outcome [8] | Potency [2] > 46 µM | Potency [3] > 9.22 µM | activity change, negative = inhibition [4] -0.545% [at 11.4 µM] | outcome [5]

CC(C)c1ccc(Cn2ccc3c4c(N)nc(NC5CC5)nc4ccc32)cc1
inactive: Potency [2] > 46 µM | Potency [3] > 46 µM | outcome [4]
active: Potency [1] 1.58 µM
